Measurements published in ChEMBL document CHEMBL3988442, “University of Dundee, Small-Polar-MMV Screening Library” (2021).
The campaign covered roughly 69,000 compounds. About 420 (0.61%) showed an effect of 50% or more. This is one part of a sample in which strong results are shown more often than they occur.

These compounds were tested against T1, Histidine--tRNA ligase (Leishmania infantum) (UniProt A4I591) (assay: Leishmania infantum Histidine tRNA synthetase (LdHisRS)). Details: 30 µM.
T1 sequence (whole entry): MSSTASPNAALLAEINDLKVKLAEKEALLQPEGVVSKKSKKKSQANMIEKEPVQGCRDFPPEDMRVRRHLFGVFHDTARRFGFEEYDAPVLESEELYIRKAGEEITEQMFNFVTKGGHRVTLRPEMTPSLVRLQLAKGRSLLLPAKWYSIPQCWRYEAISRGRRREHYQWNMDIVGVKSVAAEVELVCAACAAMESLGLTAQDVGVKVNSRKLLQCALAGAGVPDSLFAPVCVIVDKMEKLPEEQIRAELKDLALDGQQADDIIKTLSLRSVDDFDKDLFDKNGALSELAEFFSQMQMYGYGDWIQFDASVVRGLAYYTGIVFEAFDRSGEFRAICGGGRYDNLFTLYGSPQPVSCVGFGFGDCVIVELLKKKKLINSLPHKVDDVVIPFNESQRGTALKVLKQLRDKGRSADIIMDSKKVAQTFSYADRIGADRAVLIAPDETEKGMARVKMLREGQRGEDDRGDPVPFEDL
Format: functional
Design: scale not given: in the data most compounds retested in dose-response had high values

Row | SMILES | Percent Effect
1 | O=C1CCCC2=C1C(c1cccc(F)c1F)Nc1nonc1N2 (stereo unspecified) | 6.25%
2 | Cn1nc2c(cc1=O)CN(Cc1nc(-c3ccccn3)no1)CC2 | 99.1%
3 | Cc1ccccc1CC(C)(C)NC(=O)CCOc1cccc(C(N)=O)c1 | 1.3%
4 | CCn1cc(CNc2ccc(F)c(F)c2)cn1 | 3.54%
5 | Cc1nc([C@@H]2C[C@@H]3CCN(C(=O)c4ccnnc4)C[C@H]3O2)sc1C | 18.4%
6 | CNC(=O)[C@@]12CCO[C@@H]1CCN(S(=O)(=O)c1ccccc1C)C2 | 5%
7 | CCCn1nc2c(cc1=O)CN(Cc1nc(C)c(C)o1)CC2 | 13.2%
8 | Cn1cc(NC(=O)N2CCCC2c2cccnc2)ccc1=O (stereo unspecified) | 100%
9 | CC(C(=O)NCc1ccc(N2CCNC(=O)C2)cc1)n1cncn1 (stereo unspecified) | 52%
10 | O=C(O)c1c[nH]c2cc(NS(=O)(=O)c3cccc(F)c3F)ccc12 | 36.5%
11 | Cc1cnc2n(c1=O)CC(C(=O)Nc1cccc3cccnc13)CS2 (stereo unspecified) | 67.3%
12 | COc1cccc(CNc2cc(C)nc(-c3ccncc3)n2)c1O | 19.2%
13 | Cc1cnccc1-c1cnn(CCNC(=O)c2ccncc2)c1C1CC1 | -1.42%
14 | O=C(c1ccccn1)N1CC[C@H]2C(=O)N(c3ccsc3)CCO[C@H]2C1 | 18%
15 | CCCS(=O)(=O)C(C)C(=O)Nc1ccc2oc(C3CC3)nc2c1 (stereo unspecified) | 26.8%
16 | CC(C)OCCCNC(=O)[C@@]12CNC[C@@H]1CN(S(C)(=O)=O)C2 | -3.23%
17 | CCNC(=O)N1CCc2ccc(NC(=O)NCc3ccsc3)cc21 | 31.7%
18 | O=C1CC(c2ccc(C(=O)O)cc2)c2ncn(-c3ccccc3)c2N1 (stereo unspecified) | 52.4%
19 | CN1C[C@H]2CN(Cc3cccc(OC(F)(F)F)c3)CCN2C1=O | 21.6%
20 | CCOc1nnc(CNC2CCCN(c3ccc(C)nn3)C2)s1 (stereo unspecified) | 54.8%
21 | COc1cc(CCO)c(OC)c2c1OCO2 | 51.7%
22 | CCn1nc2c(cc1=O)CN(c1ncnc3ccsc13)CC2 | 58.6%
23 | O=C(c1ccco1)N1CCO[C@@H]2CN(CC3CC3)CC[C@@H]2C1 | 26%

Row | SMILES | Percent Effect
24 | CC(C)Cn1cncc1CNC(=O)c1cccc(CC2CCNCC2)c1 | 25.6%
25 | Cc1cccc(C(=O)N2CC[C@@H]3CN(c4ncccn4)CCO[C@@H]3C2)c1 | 10%
26 | CS(=O)(=O)NCC1CCCN(C(=O)Nc2cccc3ccccc23)C1 (stereo unspecified) | 33%
27 | NC(=O)NC(=O)CN1CCN(CC2CC2)c2ccccc21 | 31.2%
28 | O=C([C@H]1COC[C@H]2CN(c3ncc(F)cn3)C[C@H]21)N1CCOCC1 | 1.71%
29 | Cc1cnccc1CNCc1ccc(OC23CCCN(CC2)C3)cc1 (stereo unspecified) | 36.5%
30 | CCC(C)NC(=O)c1coc(COc2cccc(F)c2)n1 (stereo unspecified) | 19.7%
31 | CN1C[C@@H]2CN(C(=O)NCc3cccc(F)c3)CCC[C@]2(C(=O)O)C1 | 6%
32 | COc1cccn(CC(=O)N(C)CCCOc2c(C)cccc2C)c1=O | 110%
33 | CC(C)NC(=O)c1sc2ccccc2c1[C@H]1CC[C@H](CN)CC1 | 8.45%
34 | CS(=O)(=O)NC[C@]12COC[C@H]1CN(C(=O)c1cnccn1)C2 | -2.65%
35 | Cc1cc(=O)n(CC(=O)Nc2ccc(Cl)cc2)nc1C | 7.2%
36 | CN(C)C(=O)CN1CC[C@H]2CN(C3CCOCC3)C[C@@H]2C1=O | 11.7%
37 | C1CC(CN2C[C@@H]3C[C@@H](c4nnc(C5CC5)o4)O[C@@H]3C2)CCO1 | 11.1%
38 | CCCN(C(=O)c1cnc(C)cn1)c1nc2c(s1)CCc1c-2cnn1C | 99%
39 | COc1ccccc1C1(CNc2nnc(C)c(C)c2C#N)CCOCC1 | 37%
40 | O=C(CC1CC1)N[C@@H]1CN(Cc2ccco2)C[C@@H]2CCCO[C@@H]21 | 17.1%
41 | Cn1cc(NS(=O)(=O)c2ccc(C(F)(F)F)cc2)ccc1=O | 38.2%
42 | O=c1[nH]c2cc3c(cc2cc1CN1CCCC1c1ccccn1)OCO3 (stereo unspecified) | 14.5%
43 | O=C(N[C@H]1CCCC[C@@H]1O)c1ccc2nc(-c3ccccc3)[nH]c2c1 | 3.96%
44 | CC(=O)N1[C@H](Cn2cncn2)C[C@@H]2CN(C(=O)c3ccoc3)CC[C@@H]21 | 13.5%
45 | COC[C@@]12CCC[C@@H]1CN(C(=O)CN(C)C)C2 | 5.77%
46 | O=C(CC1CCCCC1)N1C[C@H]2CC[C@@H]1CN(Cc1cccnc1)C2 | 9.68%

Row | SMILES | Percent Effect
47 | Cn1cc(CN2CC[C@H]3O[C@H](C(=O)NCc4ccco4)CC[C@H]32)cn1 | 9.43%
48 | CC(C)C(C)NC(=O)Nc1cccn(C)c1=O (stereo unspecified) | 63.4%
49 | Nc1cccnc1N1CCC(O)CC1 | 12.5%
50 | Cc1ccccc1-c1ncc(CNCc2csc(C(C)C)n2)s1 | 20%
51 | O=c1c(C(F)(F)F)cccn1Cc1nnc(-c2cccnc2)o1 | 11.5%
52 | c1cncc(NCCCNC2CCSC2)c1 (stereo unspecified) | 28.6%
53 | O=c1c2cnc(N3CCCCC3)nc2ccn1-c1ccccc1 | 7.77%
54 | CS(=O)(=O)N1C[C@@H](NC(=O)c2ccno2)[C@@H]2OCCC[C@@H]21 | -4.54%
55 | CC(=O)N1CC[C@H]2OCC[C@@H](C(=O)NCc3ccco3)[C@@H]2C1 | 10.1%
56 | Cc1cc(CN2CCc3nn(C)c(=O)cc3C2)no1 | 45.5%
57 | NCc1ccnc(Oc2ccccc2)c1 | 59%
58 | Cc1ccc(OCC(=O)N2C[C@@H]3CN(C)CCO[C@@H]3C2)cc1 | 5.17%
59 | CC(C)C(=O)N1CC[C@H]2N(C)CC[C@@]2(C(=O)Nc2cccnc2)CC1 | 8.11%
60 | Cc1nccc(-c2cccc(NCC(=O)N3CCCCCCC3)c2)n1 | -19.7%
61 | COCCN1C[C@@H]2CN(c3cnccn3)C[C@@H]2C1=O | 16%
62 | O=C(Nc1ccc2c(ccn2CCN2CCOCC2)c1)c1ccncc1 | 25.7%
63 | CC(=O)N1C[C@@H]2CC[C@H](C1)N(Cc1ccc(Cn3cccn3)cc1)C2 | 14.2%
64 | CCN1CCN(Cc2coc(-c3cccc(F)c3)n2)CC1 | 21.9%
65 | O=C(Nc1nccs1)c1csc(NC2CCCC2)n1 | 66.3%
66 | CC(C)c1n[nH]c(C(=O)Nc2ccccn2)c1Br | 0%
67 | O=C1CN(C(=O)c2cc(-c3ccco3)nc3c(Cl)cccc23)CCN1 | 81.7%
68 | CCn1nnc2c1C(COC)CN(Cc1ccco1)C2 (stereo unspecified) | 52.8%
69 | Cc1ccnc(N2CCN(C[C@]3(O)CCCN4CCCC[C@@H]43)CC2)c1 | 2.86%

Row | SMILES | Percent Effect
70 | COCC(=O)NC[C@@]1(COc2cnccn2)C[C@@H](O)[C@@H](O)C1 | 10.8%
71 | Cc1nc(CN(C)C2CCN(Cc3ccc4ccccc4n3)C2)no1 (stereo unspecified) | 53.1%
72 | Cc1ccc(N2CCCC(NCc3ccc(C)s3)C2)nn1 (stereo unspecified) | 12.3%
73 | Cc1cccc(=O)n1CCCNc1nc(N(C)C)nc2c1CCNC2 | 35.3%
74 | CC(C)N(C(=O)Cn1c(-c2ccco2)cc2cccnc21)C(C)C | 20.1%
75 | CCCOc1ccc(C(=O)N2CC[C@H]3CC[C@@H](C2)N3)cc1Cl | 9.17%
76 | CO[C@H]1CCN(C(=O)c2ccsc2)[C@@H]2CN(CC3CC3)C[C@H]12 | 5.77%
77 | O=S(=O)(CCCn1cncn1)Cc1ccccc1Cl | 19.7%
78 | COCCOc1ccc(F)cc1NCc1nc2ccccc2n1C | 13.2%
79 | Cc1cn2nc(N(C)C3CCCN(c4cccnn4)C3)sc2n1 (stereo unspecified) | 65.5%
80 | O=C(Cn1c(-c2ccco2)cc2cccnc21)N1CCCC1 | 76.5%
81 | CCOc1ccc2nc(CN3CCOC(CN)C3)ccc2c1 (stereo unspecified) | 13.4%
82 | c1coc(-c2[nH]c3ncccc3c2CN2CCCOCC2)c1 | 30.4%
83 | CCn1nc2c(cc1=O)CN(CC(=O)Nc1cc(C(C)C)no1)CC2 | 21.2%
84 | Cc1nnc(NCc2ccccc2Cl)c(C#N)c1C | 52.3%
85 | CN1CCCc2cc(-c3cncn3CCNC3CCS(=O)(=O)C3)ccc21 (stereo unspecified) | 26.8%
86 | CCCC(=O)N(CCN1CCOCC1)c1nc2c(OC)ccc(C)c2s1 | -3.48%
87 | CS(=O)(=O)N1CC[C@H]2C[C@@H](C(=O)N3CCOCC3)O[C@@H]2C1 | -3.77%
88 | O=C(NC[C@@]1(COc2cnccn2)C[C@@H](O)[C@@H](O)C1)C1CCCC1 | 18.9%
89 | CN1C(=O)[C@H]2CC[C@@H]1CN(c1ncnc3ccsc13)C2 | 19.8%
90 | COc1cccc(OCC(=O)Nc2cc(C)cnc2OC)c1 | -3.17%
91 | CCCn1nccc1C(=O)N1CCN(C(=O)C2CC2)[C@@H]2CS(=O)(=O)C[C@@H]21 | 0%
92 | CCCn1nc2c(cc1=O)CN(Cc1nc(-c3ccoc3)no1)CC2 | 2.67%

Row | SMILES | Percent Effect
93 | Cc1ccc(CN2CCN(Cc3nccn3C)[C@H]3CS(=O)(=O)C[C@H]32)o1 | 16.8%
94 | CO[C@@H]1CN(S(=O)(=O)c2cn(C)cn2)[C@@H]2CCCO[C@@H]21 | 17.2%
95 | O=C1CC(c2ccc(C(=O)O)cc2)c2ncn(-c3cccc(Cl)c3)c2N1 (stereo unspecified) | 51.7%
96 | Cc1cc2nc(SCC(=O)N3CCCC3)n(-c3ccccc3)c(=O)c2[nH]1 | 51.4%
97 | O=C(O)c1ccccc1-c1ccc(CN2CC(c3ccncn3)C2)o1 | 29.4%
98 | O=C(NCC1CC1)[C@@H]1CCO[C@@H]2CCN(CCc3ccccc3)C[C@H]21 | 13.7%
99 | CC1(C)[C@H]2CC=C(CN3CCCn4nc(CNS(C)(=O)=O)cc4C3)[C@@H]1C2 | 10.6%
100 | Cc1nc(CCN)cc(N2CCC(O)(c3ccc(Cl)cc3)CC2)n1 | 52.1%
101 | CC(C)c1cc(NC(=O)CN2CCc3ccccc3C2)on1 | -2.74%
102 | N#Cc1cccc(CN2CC[C@@H]3CN(c4ncccn4)CCO[C@@H]3C2)c1 | -0.901%
103 | Fc1cnc(N2C[C@H]3CCC[C@@]3(COc3ccccn3)C2)nc1 | 0%
104 | CCN1CC2(CCOCC2)c2cc(NS(=O)(=O)CC)ccc21 | 75.2%
105 | Cc1occc1C(=O)N1C[C@@H]2[C@@H](C1)OCC(=O)N2Cc1cccnc1 | 11.5%
106 | N#Cc1ccc(C(=O)N2C[C@H](OCc3cccnc3)[C@H]3COC[C@H]32)cc1 | 6.94%
107 | COc1cc(CO)c(OC)c2c1OCO2 | 18.3%
108 | Cc1nc2c(c(=O)[nH]1)CN(C(=O)CC[C@@H]1CCCN3CCCC[C@H]13)C2 | 3.54%
109 | COCc1nc2cc(NCc3csc(C)n3)ccc2o1 | 29.5%
110 | CCOc1c(Cl)cc(Cl)cc1CNCCCn1ccnc1 | 58.3%
111 | CCCn1nc2c(cc1=O)CN(Cc1nnc(C3CC3)o1)CC2 | 24.5%
